Bioassay records from PubChem BioAssay.
Rows were chosen to be rich in hits. Some 1.8% of all compounds tested hit in one or more screens of this group.
Myeloid diff MLP – compounds promoting myeloid differentiation | ER-HoxA9 myeloid progenitors, lysozyme-GFP differentiation, flow cytometry | calls only at 10 µM | actives 1% (n = 360,000) | AID 624256;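 active = normalized GFP-positive differentiation at or above the plate's own cutoff, the solvent-only control mean plus 3 SD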;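 note: cells exposed to compound for four days before flow analysis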
Exocytosis inh – blocks lytic granule exocytosis; TALL-104 LAMP-1 surface exposure, flow cytometry; cells stimulated with thapsigargin and PMA; inhibition, % at 10 µM; actives 0.66% (n = 360,000); AID 651702;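 active = inhibition above about 55%, limit read from the data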
ABCB6 inh 2 – inhibitors of human ABC transporter ABCB6 | Q9NP58 | K562-ABCB6 porphyrin accumulation, flow cytometry, 1 h; stronger effect = lower value | fluorescence ratio to DMSO, % at 10 µM | actives 0.19% (n = 360,000);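 active = fluorescence ratio to DMSO below 75%, the collection mean minus 3 SD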;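 note: signal is porphyrin accumulated inside mitochondria; 100% equals median channel fluorescence of DMSO control wells; lower ratio means ABCB6 inhibition with less porphyrin fluorescence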
Exocytosis CP01 – blocks lytic granule exocytosis. TALL-104 cells, LAMP-1 externalization, flow cytometry; stimulated with PMA plus thapsigargin. inhibition, % at 10 µM. actives 11% (n = 1,500). shares compounds with Exocytosis inh. AID 651954; in the data active = inhibition above about 60%;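 note: 0% = stimulated vehicle wells and 100% = unstimulated wells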
* = called active by the depositor; i = inactive; ? = inconclusive; / = no result shown.

SMILES	Myeloid diff MLP	Exocytosis inh	ABCB6 inh 2	Exocytosis CP01
COc1ccccc1Cc1c(-c2ccco2)nc2ccc(Cl)cn12	i	82*	98	4
CC(=O)Nc1cccc(C(=O)NC2CCCc3c2cnn3-c2cc(C)cc(C)c2)c1 (stereo unspecified)	i	-2	103	/
Cc1ccc(-c2nnn(CC(=O)N(Cc3ccco3)C(C(=O)NC3CCCC3)c3cccs3)n2)o1 (stereo unspecified)	i	66*	96	-4
CCC(C)NC(=O)c1ccc(Cl)c(S(=O)(=O)Nc2ccccc2N2CCOCC2)c1 (stereo unspecified)	i	1	97	/
COc1cccc(-c2cnc3c(NC(C)=O)cc(-c4ccc(OC)c(OC)c4)cn23)c1	i	48	96	/
CCC(C)(C)n1nnnc1CN1CCN(c2ccc(OC)cc2)CC1	i	0	93	/
Cc1cccc2c(N=Nc3ccc(S(=O)(=O)Nc4ccc(Cl)cc4)cc3[N+](=O)[O-])c(O)[nH]c12	i	-3	99	/
Cc1ccc(C)c(N(CC(=O)NC2CCCC2)C(=O)CCC(=O)Nc2nccs2)c1	i	78*	105	-12
CCN(CC)C(=O)C1CCCN(C(=O)c2cc(COc3cccc(OC)c3)on2)C1 (stereo unspecified)	i	0	96	/
COc1ccc(NC(=O)c2ccccc2Oc2ccccc2)c(OC)c1	i	47	96	/
Oc1ccc(Br)cc1/C=N/NC(=S)NCCc1ccccc1	/	-6	85	/
CC(C)OC(=O)CC(=O)CSc1nc(-c2ccc(F)cc2)cc(-c2ccccc2)c1C#N	i	-3	105	/
Cc1ccc(-n2nnc3c(=O)oc4ccccc4c32)cc1	i	94*	106	83*
O=C(O)C1=C[C@H](C2CC2)C[C@H](OCCCCO)O1	i	-4	103	/
CCCCCCCC(=O)N/N=C/c1ccc([N+](=O)[O-])o1	i	7	117	/
CCCOc1ccc(Oc2nc(-c3ccncc3)nc3ccccc23)cc1	i	94*	96	-14
O=C(NCC1CC1)c1onc(CSc2ccncc2)c1C(=O)NCC1CC1	?	-10	98	/
C=CCn1nnnc1SCC(=O)Nc1ccc(C(=O)OC)cc1	i	0	106	/
Cc1ccc(S(=O)(=O)N(Cc2ccccc2)c2ccccc2C(=O)N2CCCCC2)cc1	i	-8	94	/
COc1ccc(F)cc1CN1CCN(c2ncnc3scc(-c4ccccc4)c23)CC1	i	70*	98	10
COc1ccc(NC(=O)N2CCN(C(=O)Nc3ccc(OC)cc3)CC2)cc1	i	-5	86	/
COc1ccc(OC)c(-c2csc(NC(=O)Cc3ccccc3OC)n2)c1	i	68*	93	-5
Cc1ccc(/C=C2\SC(=S)N(Cc3ccccc3)C2=O)o1	i	1	118	/
CC(C)n1cc(CN2CCC(C(=O)Nc3ccc(Oc4ccccc4F)cc3)CC2)cn1	i	7	90	/
CN(C)c1ccc(/C=C/c2ccc3ccccc3[n+]2C)cc1	/	6	494	/
SMILES	Myeloid diff MLP	Exocytosis inh	ABCB6 inh 2	Exocytosis CP01
OC[C@@H]1CN(CCc2ccccc2)C[C@H](n2cnc3c(NCc4ccc(F)cc4)ncnc32)O1	i	11	96	/
O=C(CC(=O)NN=Cc1ccc2c(c1)CCC2)NN=Cc1ccc2c(c1)CCC2	i	-5	88	/
CCS(=O)(=O)c1ncc(Cl)c(C(=O)Nc2ccc(S(=O)(=O)N(C)c3ccccc3)cc2)n1	?	56*	39*	58
Cc1ccccc1N1C(=O)CSC1=C(C#N)C#N	i	1	97	/
Fc1cccc(Cc2c(-c3ccco3)nc3ccc(Br)cn23)c1	i	59*	100	-1
COc1cccc(-c2cnc3c(NC(C)=O)cc(-c4ccsc4)cn23)c1	i	77*	96	91*
CC(NCc1cc(Br)ccc1OCC(N)=O)C12CC3CC(CC(C3)C1)C2 (stereo unspecified)	i	59*	102	-4
CSc1cccc(NC(=S)N(CCCN2CCCC2)Cc2cccn2Cc2ccc(Cl)cc2)c1	i	93*	93	63*
CSCCC1NC(=O)N(CC(=O)Nc2ccc3c(c2)OCCO3)C1=O (stereo unspecified)	i	-3	97	/
O=C(NCCCN1CCCC1=O)C1CCN(S(=O)(=O)c2cc(C(F)(F)F)ccc2Cl)CC1	i	90*	87	-11
Cc1ccc(-n2c(SCC(=O)O)nc3sc4c(c3c2=O)CCCC4)cc1	i	2	97	/
CCOc1ccccc1N1CC(C(=O)N(Cc2nnc(-c3ccccc3Cl)o2)C2CC2)CC1=O (stereo unspecified)	i	-2	98	/
COc1ccc(-c2ccc(C#N)c(SCC(=O)Nc3sc4c(c3C#N)CCC4)n2)cc1	i	-1	90	/
CCn1c2c(c3cc(OCC(C)C)ccc31)CCCC2=O	i	58*	91	-4
O=C(O)c1nn(CCOc2cccc(Br)c2)c(=O)c2ccccc12	i	73*	100	-2
CC1(C)CC2CC(C)(CN2C(=O)NC(=O)c2ccccc2)C1 (stereo unspecified)	i	66*	97	-5
Cc1csc2sc(-c3ccnc(SCC(=O)NCc4ccccc4)n3)c(C)c12	/	66*	101	-11
Cc1cccc(NC(=O)CCN2CCCCC2)c1	i	8	99	/
CCOC(=O)C1C(c2ccccc2O)NC(=O)NC1(O)C(F)(F)F (stereo unspecified)	i	-2	97	/
COc1ccc(N/C=C2\CCc3ccccc3C2=O)cc1	i	48	102	/
CCN(c1ccccc1)S(=O)(=O)c1ccc(N)c(OC)c1	i	1	102	/
COc1ccccc1C(=O)Nc1c2c(nn1-c1cccc(C)c1C)CS(=O)(=O)C2	i	71*	97	-1
CCC1Oc2ccc(C)cc2N(CC(=O)NCC2CCCO2)C1=O (stereo unspecified)	i	2	96	/
Cc1cccc(NC(=O)C2CCN(C(=O)N3CCOc4ccccc43)CC2)c1C	i	0	103	/
CCCCC[C@H](C)N1C[C@H](COCc2ccccc2)Oc2cc(N3CC[C@@H](N(C)C)C3)ccc2S1(=O)=O	i	64*	95	42
Cc1ccc2nc(N3CCC(C(=O)O)CC3)nc(-c3ccccc3)c2c1	i	-1	90	/
CSc1nc(NCc2ccco2)c2ccccc2n1	i	-2	97	/
CCOc1ncccc1C(=O)NCc1ccccc1F	i	1	95	/
O=C(COc1ccc(Cl)cc1[N+](=O)[O-])N1CCCCCC1	i	7	97	/
CCC(C)Sc1cc(-c2nc3ccccn3c2NC2CCCCC2)ccc1OC (stereo unspecified)	i	2	95	/
